A selection: hits, their analogues and other compounds. The true share with any hit is near 2.2%.
Mito fusion act = mitochondrial division inhibition or fusion activation; S. cerevisiae fusion-defective mutant growth rescue, CellTiterGlo 48 h; Potency, µM (top dose mostly 46.1 µM), hits mostly activators; actives 0.23% (n = 320,000); AID 485298; note: nearly all actives have a fitted effect of over 45% in size
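Compounds are tested for their ability to restore growth of mitochondrial fusion-defective yeast strains at non-permissive 37C in YPEG medium over 48 hours. Viability is quantified by luciferase luminescence.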
FUS suppressor = suppressors of FUS proteinopathy in yeast; S. cerevisiae FUS-expressing, growth rescue, OD600, 24 h; Potency, µM (top dose mostly 76.6 µM), usual class: activators; actives 0.24% (n = 390,000); AID 1347120; note: nearly all actives have a fitted effect of over 55% in size
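Toxicity suppression screen in FUS-yeast. Cells induced with 2% galactose, starting OD 0.005, treated 24hr at 30C with compounds at multiple final concentrations; growth by OD600.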
aSyn yeast inh = alpha-synuclein toxicity inhibition in yeast; Yeast expressing alpha-synuclein, growth rescue, BacTiter-Glo, 24 h; Potency, µM (titrated, usually from 46.1 µM), actives largely listed as activators; actives 0.14% (n = 370,000); AID 652106; note: nearly all actives have a fitted effect of over 65% in size
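Galactose-induced alpha-syn yeast (OD600=0.02, raffinose-pregrown) + pinned cpd, 24 hr, 30 deg C; growth by BacTiter-Glo luminescence. Growth restoration scores as activation.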
TDP43 rescue = TDP-43 toxicity inhibition in yeast; TDP-43 expressing yeast growth rescue, BacTiter-Glo, 24 h; Potency, µM (top dose mostly 46.1 µM), hits mostly activators; actives 1.8% (n = 410,000); AID 652104; note: nearly all actives have a fitted effect of over 50% in size
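Luminescence from BacTiter-Glo reports growth of TDP-43-expressing yeast after 24 hr at 30 deg C with compound. Cells were raffinose-pregrown to mid-log, then seeded in galactose medium at OD600=0.02.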
Abeta rescue = restores growth of yeast expressing A-beta42 peptide | yeast expressing A-beta42, growth rescue, OD600, 48 h; response scale: 0% DMSO, 100% iron-clioquinol control | AID 1347071 | actives 0.063% (n = 410,000) | Potency, µM (titrated, usually from 46.1 µM), most hits filed as activators; note: nearly all actives have a fitted effect of over 55% in size
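Yeast growth medium received pinned compounds, then yeast cells expressing toxic A-beta were added; plates incubated at 30 C for 48 hr. Growth read as absorbance at 600 nm, normalized to DMSO and equimolar FeCl3 plus clioquinol controls.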
Large screens that a line does not name were inactive. Calls come from the whole dose curve; as a rule, active = well fitted curve in the direction sought with a large enough effect; inconclusive = small, poorly fitted or top-dose-only effect, or another doubt; inactive = no such curve, though single readings can be large; an effect the other way counts as inactive or inconclusive.

CN1N/C(=C\c2ccccc2)N=C2C(=O)N(C)C(=O)N=C21	none (no result: Mito fusion act, FUS suppressor, TDP43 rescue, Abeta rescue)
CC1(C)CC(NCc2ccccc2)=CC(=S)N1	none (no result: Mito fusion act)
CC1CCCCN1C(=S)NC(=O)c1cc(Br)ccc1Cl (stereo not drawn)	TDP43 rescue 25µM
O=C(O/N=C(/c1ccccc1)c1ccncc1)c1cccc(F)c1	TDP43 rescue 14µM
O=C1Nc2ccccc2C1Cc1ccc(Br)cc1 (stereo not drawn)	TDP43 rescue 16µM, Abeta rescue inconclusive (no result: Mito fusion act, aSyn yeast inh)
O=C(Nc1ccccc1N1CCOCC1)c1ccc2ccccc2n1	Mito fusion act inconclusive, TDP43 rescue 13µM
CCOc1ccc(S(=O)(=O)NCC(c2cccs2)S(=O)(=O)c2ccc(C)cc2)cc1 (stereo not drawn)	TDP43 rescue 2.8µM (no result: Mito fusion act, aSyn yeast inh)
CCCCNC(=O)N1CCN(C(c2ccccc2)c2ccccc2)CC1	Mito fusion act 18µM
O=[N+]([O-])c1cc(C(F)(F)F)ccc1Oc1cccnc1[N+](=O)[O-]	none
CC1Cc2ccccc2N1C(=S)Nc1ccc(S(N)(=O)=O)cc1 (stereo not drawn)	TDP43 rescue inconclusive (no result: FUS suppressor)
C(=C\c1ccnc2ccccc12)/c1ccccc1	none (no result: Mito fusion act, FUS suppressor, TDP43 rescue, Abeta rescue)
O=C(CCCn1c(=O)c2cccn2c2ccccc21)NCCc1ccc(Cl)cc1	TDP43 rescue 25µM, Abeta rescue inconclusive (no result: Mito fusion act, aSyn yeast inh)
CCCOc1cc(C)c(S(=O)(=O)NCc2cccs2)cc1C	aSyn yeast inh 10µM, TDP43 rescue 20µM (no result: Mito fusion act)
COc1ccc(C(=O)O/N=C(\N)c2ccccc2)cc1OC	Mito fusion act inconclusive, TDP43 rescue inconclusive
COC(=O)c1c(-c2cccs2)csc1NC(=O)c1cc(OC)c(OC)c(OC)c1	none (no result: Mito fusion act, aSyn yeast inh)
CSc1ccc(C2C(C#N)=C(N)Oc3c2ccc(=O)c2c(C)oc(C)c32)cc1 (stereo not drawn)	FUS suppressor 22µM, aSyn yeast inh inconclusive
Cc1ccc(C)c(N2CCN(C(=O)CCS(=O)(=O)c3cc4c(cc3Cl)NC(=O)CO4)CC2)c1	FUS suppressor inconclusive (no result: Mito fusion act)
Cc1nn(-c2ccccc2)c2c1N(CCCC(=O)NC(C)c1ccccc1)C(=O)CS2 (stereo not drawn)	none (no result: Mito fusion act, aSyn yeast inh)
O=C(c1cc2ccccc2o1)N1CCN(S(=O)(=O)c2c(F)cccc2F)CC1	TDP43 rescue 14µM

Source: PubChem
